Results filed as inconclusive are left out. The source made the active and inactive calls. How the source made its calls, unless noted: active means hit-call score of the fitted dose curve at least 0.9, where 1 is the maximum; inconclusive means response in the unintended direction; inactive means score below 0.9.
How the values were obtained:
THRB (gene 7068) = THRB (gene 7068) (UniProt P10828); assay: TOX21_TRB_COA_Agonist_Followup_ratio: Tox21 Thyroid Hormone Receptor beta Agonism through Coactivator Recruitment Follow-Up Assay, Ratio (AID 2283963; active means hit-call score of the fitted dose curve at least 0.9, where 1 is the maximum; inactive means score below 0.9)
Method in brief: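 Agonism is measured as coactivator recruitment in a purified-protein TR-FRET format, using GST-TRβ LBD at 5.0 nM, fluorescein-SRC-2 peptide at 200 nM and Tb-labeled anti-GST antibody at 2 nM. Values are 520:495 nm ratios relative to DMSO (0%) and T3 (100%).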

[1] = molecular target: Retinoic acid receptor RXR-alpha (Homo sapiens) (UniProt P19793); assay: TOX21_TR_RXR_BLA_Agonist_Followup_ratio: Tox21 Thyroid Hormone Receptor beta Retinoid X Receptor alpha (RXRa) Agonism Beta-lactamase (BLA) Follow-Up Assay, Ratio (AID 2283968)
Method in brief: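 Agonist mode: compounds given to RXRa-bla HEK293T cells at 11 concentrations, triplicate, 16 h at 37C/5% CO2. Readout is the 460:530 nm blue/green ratio after 2 h substrate loading at room temperature; DMSO baseline, 9-cis retinoic acid control.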

[2] = TOX21_TR_RXR_BLA_Agonist_Followup_viability: Viability Assessment in the Tox21 Thyroid Hormone Receptor beta Retinoid X Receptor alpha (RXRa) Agonism Beta-lactamase (BLA) Follow-Up Assay (AID 2283970)
Method in brief: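 CellTiter-Glo ATP luciferase read-out of cell viability, multiplexed with the beta-lactamase reporter run. RXRa-bla HEK293T cells in charcoal-stripped serum medium were exposed 16 h at 37C; data fitted both directions relative to DMSO.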

Measured: outcome

Sequence of Retinoic acid receptor RXR-alpha (Homo sapiens) (P19793 whole entry, looked up): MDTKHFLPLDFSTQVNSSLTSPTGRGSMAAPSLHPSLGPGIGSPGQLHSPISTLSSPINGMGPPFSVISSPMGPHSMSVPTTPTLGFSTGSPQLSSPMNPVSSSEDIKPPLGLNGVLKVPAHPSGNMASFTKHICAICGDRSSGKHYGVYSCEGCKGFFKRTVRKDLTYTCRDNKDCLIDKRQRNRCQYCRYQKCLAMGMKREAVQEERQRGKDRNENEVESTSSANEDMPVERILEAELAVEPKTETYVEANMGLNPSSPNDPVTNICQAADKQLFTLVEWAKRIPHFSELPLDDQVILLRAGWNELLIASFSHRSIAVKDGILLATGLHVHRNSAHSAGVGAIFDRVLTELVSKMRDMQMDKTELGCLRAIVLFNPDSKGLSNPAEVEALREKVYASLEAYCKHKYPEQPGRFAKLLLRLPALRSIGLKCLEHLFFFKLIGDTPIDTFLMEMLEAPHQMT
Sequence of THRB (gene 7068) (P10828 whole entry, looked up, the tested form may be a part): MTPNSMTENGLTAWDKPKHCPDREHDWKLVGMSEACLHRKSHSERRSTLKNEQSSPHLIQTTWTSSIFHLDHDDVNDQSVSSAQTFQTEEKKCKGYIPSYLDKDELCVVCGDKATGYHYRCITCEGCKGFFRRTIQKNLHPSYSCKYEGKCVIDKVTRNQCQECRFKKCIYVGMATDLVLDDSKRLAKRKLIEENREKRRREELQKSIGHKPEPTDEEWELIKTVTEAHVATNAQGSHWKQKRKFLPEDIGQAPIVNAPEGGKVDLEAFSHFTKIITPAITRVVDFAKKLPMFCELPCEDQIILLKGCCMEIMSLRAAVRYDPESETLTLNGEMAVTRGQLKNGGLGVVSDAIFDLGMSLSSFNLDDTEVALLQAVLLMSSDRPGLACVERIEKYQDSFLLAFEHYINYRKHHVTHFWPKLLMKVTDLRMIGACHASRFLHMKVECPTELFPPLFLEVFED

C[N+]1(C)CCCCC1
inactive: all assays above

Source: PubChem BioAssay (EPA / NIEHS)
